Screening results as filed in PubChem.
Shown are actives, neighbours in structure and some others; about 5.9% of the full set was active somewhere.
PRMT1 inh – PRMT1 (human) inhibition, primary screen; recombinant PRMT1, activity-based probe fluorescence polarization; AID 652257; 370,000 tested, 1.3% active; inhibition, % at 2.79 µM; Q99873;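 active = inhibition above about 21% made by adding two undisclosed values, limit read from the data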
Target sequence (Q99873 whole entry, looked up): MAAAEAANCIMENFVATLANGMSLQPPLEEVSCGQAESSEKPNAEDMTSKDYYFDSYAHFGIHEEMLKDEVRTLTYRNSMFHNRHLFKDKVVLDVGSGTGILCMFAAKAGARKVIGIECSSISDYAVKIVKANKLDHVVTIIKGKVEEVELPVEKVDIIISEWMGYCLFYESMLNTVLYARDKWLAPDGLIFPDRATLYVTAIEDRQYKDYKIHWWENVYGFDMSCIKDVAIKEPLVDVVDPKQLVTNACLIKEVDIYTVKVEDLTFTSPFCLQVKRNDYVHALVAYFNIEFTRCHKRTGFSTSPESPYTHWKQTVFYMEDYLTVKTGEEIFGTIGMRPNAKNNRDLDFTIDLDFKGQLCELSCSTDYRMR
LANA-H2A inh – blocks KSHV LANA binding to histone H2A/H2B. inhibition, % (no concentration beside the values). cell-free LANA-H2A/H2B peptide, fluorescence polarization. Q9QR71. 320,000 tested, 0.6% active; in the data active = inhibition mostly above about 10%, no sharp cut-off; inactive = mostly below about 6.7%
ALR inh – blocks human ALR sulfhydryl oxidase activity; 290,000 tested, 3.8% active; inhibition, % (test concentration not listed); purified ALR, DTT oxidation, H2O2 HRP-luminol luminescence; P55789; AID 485317;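 active = mean replicate inhibition above about 79%, with every replicate also reaching it, limit read from the data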
Rtt109 HAT inh – C. albicans Rtt109 histone acetyltransferase inhibition; Q5AAJ8; inhibition, % at 34.9 µM; purified Rtt109/Vps75, ThioGlo CoA-SH fluorescence, 4 h; AID 540336; 330,000 tested, 0.16% active;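 active = inhibition of at least 50% in every replicate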
rCAG binder – molecules binding r(CAG) RNA repeats. r(CAG) RNA repeat, TO-PRO-1 dye displacement fluorescence. inhibition, % at 3 µM. 370,000 tested, 1.3% active. AID 651821;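 active = inhibition above the plate cutoff, the mean of all test compounds on that plate plus 3 SD, cut at about 35% in these data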;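 note: 0% = DMSO alone and 100% = 100 µM mitoxantrone as full dye displacement; higher means more dye released from RNA so lower well fluorescence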
ABHD5 PLIN5 PPI – ABHD5-PLIN5 protein interaction inhibition | Q00G26+Q8WTS1 | Split G. princeps luciferase complementation, luminescence, 4 h | inhibition, % at 4 µM | 360,000 tested, 0.78% active | AID 602281;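 active = inhibition above the mean inhibition across every tested compound plus 3 SD, cut at about 22% in these data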;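 note: 0% = DMSO only wells and the 100% control is not disclosed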
An asterisk follows results filed as active.

Results for COCCCN1C(=O)C(CC(=O)NC2CC2)CC(C(=O)N2CCOCC2)=C1C (centres undefined) ?
PRMT1 inh: -6; rCAG binder: 3; ABHD5 PLIN5 PPI: -13

What do the screens show for `COc1ccc(C(=O)CSc2nnc(-c3ccccc3)n2-c2ccc(Cl)cc2)cc1`?
PRMT1 inh: 2; rCAG binder: 8

What do the screens show for `COc1ccccc1CNC(=O)COC(=O)c1cc(=O)c2ccccc2o1`?
PRMT1 inh: 3; LANA-H2A inh: 17*; Rtt109 HAT inh: 19; rCAG binder: 2; ABHD5 PLIN5 PPI: -5

Results for Cc1ccnc(NS(=O)(=O)c2ccc(NS(=O)(=O)c3ccc([N+](=O)[O-])cc3)cc2)n1 ?
PRMT1 inh: -1; LANA-H2A inh: 1; ALR inh: -13; Rtt109 HAT inh: 0; rCAG binder: 4; ABHD5 PLIN5 PPI: -1

How did C#CCN1CC(N(C)CCOC(=O)CSc2ccccc2)CS1(=O)=O (centres undefined) do in these assays?
PRMT1 inh: 1; rCAG binder: -1

Results for CN1CCN(S(=O)(=O)c2ccc(N)cc2)CC1 ?
PRMT1 inh: 1; LANA-H2A inh: 1; ALR inh: 96*; Rtt109 HAT inh: -1; rCAG binder: 2; ABHD5 PLIN5 PPI: -1

How did COCCNC(=O)NC(=O)CN1CCCc2ccccc21 do in these assays?
PRMT1 inh: 7; LANA-H2A inh: 16*; ALR inh: 29; Rtt109 HAT inh: 13; rCAG binder: -5; ABHD5 PLIN5 PPI: -5

What do the screens show for `Cc1oc(-c2ccccc2Cl)nc1CSCC(=O)N1CCCC1`?
PRMT1 inh: 0; LANA-H2A inh: 5; ALR inh: 75; Rtt109 HAT inh: -17; rCAG binder: -5; ABHD5 PLIN5 PPI: 5

What do the screens show for `CC(=O)Nc1ccc(SCC(=O)Nc2sccc2C#N)cc1`?
PRMT1 inh: -1; LANA-H2A inh: 2; ALR inh: 99*; Rtt109 HAT inh: -5; rCAG binder: 3; ABHD5 PLIN5 PPI: 4

Results for COc1cc(/C(C)=N/NC(=O)CSc2nc3ccccc3[nH]2)ccc1O ?
PRMT1 inh: 5; LANA-H2A inh: 3; ALR inh: 99*; Rtt109 HAT inh: 1; rCAG binder: 19; ABHD5 PLIN5 PPI: -4

Results for N#Cc1ccc(-c2nc3c4ccccc4ccn3c2CC2CCCCC2)cc1 ?
PRMT1 inh: -5; rCAG binder: 13; ABHD5 PLIN5 PPI: -9

How did Cc1c(NC(=O)OC(C)C)sc(=S)n1C do in these assays?
PRMT1 inh: -4; LANA-H2A inh: -2; ALR inh: 98*; Rtt109 HAT inh: -9; rCAG binder: 0; ABHD5 PLIN5 PPI: -10

What do the screens show for `CCOc1ccc(C(C#N)N2CCOCC2)cc1OC` (centres undefined)?
PRMT1 inh: -1; LANA-H2A inh: -5; ALR inh: 1; Rtt109 HAT inh: -4; rCAG binder: 1; ABHD5 PLIN5 PPI: 3

Results for C=CCn1c(SCC(=O)c2ccc(F)cc2)nnc1-c1ccc(F)cc1 ?
PRMT1 inh: 6; rCAG binder: -1

Results for CN(Cc1cccnc1)C(=O)c1ccc2nc(Cc3ccccc3F)oc2c1 ?
PRMT1 inh: 1; LANA-H2A inh: 5; ALR inh: 97*; Rtt109 HAT inh: -5; rCAG binder: -4; ABHD5 PLIN5 PPI: 1

How did CC(C)(C)C(=O)Nc1cccc(OC(F)(F)C(F)Cl)c1 (centres undefined) do in these assays?
PRMT1 inh: -1; LANA-H2A inh: 32*; ALR inh: -7; Rtt109 HAT inh: 13; rCAG binder: -7; ABHD5 PLIN5 PPI: 1

What do the screens show for `CCN(CC)c1ccc(CNc2nnnn2C)cc1`?
PRMT1 inh: 0; LANA-H2A inh: -2; ALR inh: 99*; Rtt109 HAT inh: -1; rCAG binder: 6; ABHD5 PLIN5 PPI: -4

Results for O=C1CCCC/C1=N\Nc1ccc(C2CCCCC2)cc1 ?
LANA-H2A inh: 5; ALR inh: 98*

Results for CCOC(=O)c1ccc(NC(=O)CN2C(=O)CN(C(C)=O)C2=S)cc1 ?
PRMT1 inh: 2; LANA-H2A inh: 1; ALR inh: 99*; Rtt109 HAT inh: 8; rCAG binder: -1; ABHD5 PLIN5 PPI: 7
